Results published in paper PMC7862700, “An all-to-all approach to the identification of sequence-specific readers for epigenetic DNA modifications on cytosine”.

Assays:
Test in all cases: DAPPL (digital affinity profiling via proximity ligation, sequencing); 10 mM Tris-HCl pH 7.5, 50 mM NaCl, 1 mM DTT, 4% glycerol, room temperature, 30 min; GST-TFs on glutathione beads, 16-mer random dsDNA library, 0.1% formaldehyde crosslink after washing; high values mean tight binding
FLI1 = biological target: T1, FLI1 (Homo sapiens, UniProt Q01543 1-452); conditions: protein: recombinant; tags: N-terminal GST; dsDNA, one strand shown
T1 sequence: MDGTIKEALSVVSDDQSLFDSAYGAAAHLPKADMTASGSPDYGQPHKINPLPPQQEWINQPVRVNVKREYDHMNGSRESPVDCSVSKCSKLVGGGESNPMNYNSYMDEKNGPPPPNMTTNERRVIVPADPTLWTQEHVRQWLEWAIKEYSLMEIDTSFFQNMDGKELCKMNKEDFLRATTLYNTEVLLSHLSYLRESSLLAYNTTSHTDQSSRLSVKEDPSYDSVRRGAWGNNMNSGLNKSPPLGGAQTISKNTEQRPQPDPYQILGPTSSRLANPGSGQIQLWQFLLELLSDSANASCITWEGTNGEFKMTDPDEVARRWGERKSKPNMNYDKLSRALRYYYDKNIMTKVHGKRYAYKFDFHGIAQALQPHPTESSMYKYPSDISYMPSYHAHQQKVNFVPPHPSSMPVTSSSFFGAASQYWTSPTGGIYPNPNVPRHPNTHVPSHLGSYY
How it was run: (§1)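 A tag-only sample was pooled with DNA-barcoded human transcription factors that had been expressed in yeast as GST fusions and captured on glutathione beads. The pools were incubated for 30 min at room temperature with 200 nmole of a random double-stranded 16-mer DNA library in Tris/NaCl/DTT/glycerol buffer, then washed, crosslinked with 0.1% formaldehyde, proximity-ligated (BsaI/T4 ligase, 1 h, 37 °C), PCR-amplified and sequenced on an Illumina NextSeq500. Binding signal is each hexamer's read frequency for a factor divided by its frequency for the tag-only sample.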

ELK1 = biological target: T2, ELK1 (Homo sapiens, UniProt P19419 1-428); conditions: protein: recombinant; tags: N-terminal GST; dsDNA, one strand shown
T2 sequence: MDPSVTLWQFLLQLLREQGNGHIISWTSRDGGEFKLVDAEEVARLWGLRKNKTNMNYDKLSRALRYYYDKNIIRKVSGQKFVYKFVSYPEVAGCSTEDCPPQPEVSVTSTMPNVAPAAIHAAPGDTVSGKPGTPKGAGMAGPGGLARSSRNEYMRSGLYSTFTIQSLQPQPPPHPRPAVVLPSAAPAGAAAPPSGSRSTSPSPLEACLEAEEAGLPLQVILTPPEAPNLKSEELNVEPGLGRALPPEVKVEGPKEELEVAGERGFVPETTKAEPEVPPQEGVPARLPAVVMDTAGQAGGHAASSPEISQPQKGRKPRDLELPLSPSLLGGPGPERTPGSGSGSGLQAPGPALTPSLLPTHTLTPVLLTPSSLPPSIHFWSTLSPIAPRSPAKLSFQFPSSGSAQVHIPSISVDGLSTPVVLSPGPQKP
How it was run: as §1

GABPA = biological target: T3, GABPA (Homo sapiens, UniProt Q06546 1-454); conditions: protein: recombinant; tags: N-terminal GST; dsDNA, one strand shown
T3 sequence: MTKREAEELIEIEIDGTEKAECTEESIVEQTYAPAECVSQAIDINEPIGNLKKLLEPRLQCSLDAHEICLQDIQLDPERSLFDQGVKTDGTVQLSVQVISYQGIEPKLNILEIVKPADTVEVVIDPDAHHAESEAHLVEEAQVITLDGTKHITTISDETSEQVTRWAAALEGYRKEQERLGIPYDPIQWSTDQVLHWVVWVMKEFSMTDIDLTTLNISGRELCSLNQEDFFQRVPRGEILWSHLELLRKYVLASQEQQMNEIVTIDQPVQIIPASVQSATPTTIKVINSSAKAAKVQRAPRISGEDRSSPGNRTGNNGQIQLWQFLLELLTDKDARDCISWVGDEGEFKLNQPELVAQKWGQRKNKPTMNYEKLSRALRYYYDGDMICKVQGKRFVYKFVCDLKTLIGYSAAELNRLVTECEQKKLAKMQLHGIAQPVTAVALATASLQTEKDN
How it was run: as §1

ERG = biological target: T4, ERG (Homo sapiens, UniProt P11308 1-479); conditions: protein: recombinant; tags: N-terminal GST; dsDNA, one strand shown
T4 sequence: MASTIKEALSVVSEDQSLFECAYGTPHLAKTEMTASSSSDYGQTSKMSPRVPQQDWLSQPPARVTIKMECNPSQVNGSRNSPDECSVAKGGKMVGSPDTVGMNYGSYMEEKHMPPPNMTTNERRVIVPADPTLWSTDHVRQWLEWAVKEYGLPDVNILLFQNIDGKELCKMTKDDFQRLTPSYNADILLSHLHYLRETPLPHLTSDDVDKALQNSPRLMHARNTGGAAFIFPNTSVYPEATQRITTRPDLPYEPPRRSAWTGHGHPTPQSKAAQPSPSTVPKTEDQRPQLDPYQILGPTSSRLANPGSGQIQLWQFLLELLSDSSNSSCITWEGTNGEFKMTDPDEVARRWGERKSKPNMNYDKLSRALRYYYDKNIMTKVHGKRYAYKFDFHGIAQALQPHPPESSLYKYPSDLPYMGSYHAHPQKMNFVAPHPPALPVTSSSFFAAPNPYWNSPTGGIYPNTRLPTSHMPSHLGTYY
How it was run: as §1

ELF1 = ELF1 (Homo sapiens, UniProt P32519 1-619); conditions: protein: recombinant; tags: N-terminal GST; dsDNA, one strand shown
ELF1, sequence (P32519 whole entry): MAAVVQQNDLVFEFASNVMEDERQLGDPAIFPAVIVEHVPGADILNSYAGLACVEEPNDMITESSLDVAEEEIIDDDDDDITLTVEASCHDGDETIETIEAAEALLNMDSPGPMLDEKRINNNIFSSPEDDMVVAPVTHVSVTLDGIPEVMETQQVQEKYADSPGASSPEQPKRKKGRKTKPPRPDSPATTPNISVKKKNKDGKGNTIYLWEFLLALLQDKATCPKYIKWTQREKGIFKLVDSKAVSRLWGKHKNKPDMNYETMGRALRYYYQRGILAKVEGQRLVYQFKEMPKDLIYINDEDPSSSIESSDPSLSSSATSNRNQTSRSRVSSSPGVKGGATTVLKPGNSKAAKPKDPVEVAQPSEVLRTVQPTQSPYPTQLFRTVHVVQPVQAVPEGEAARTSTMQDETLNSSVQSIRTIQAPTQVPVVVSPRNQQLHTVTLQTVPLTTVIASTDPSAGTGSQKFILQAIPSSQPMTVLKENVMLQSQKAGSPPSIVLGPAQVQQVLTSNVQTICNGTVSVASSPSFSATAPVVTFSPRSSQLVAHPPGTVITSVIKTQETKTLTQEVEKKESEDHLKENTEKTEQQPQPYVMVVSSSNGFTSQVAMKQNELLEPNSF
How it was run: as §1

EHF = biological target: T5, EHF (Homo sapiens, UniProt Q9NZC4 1-300); conditions: protein: recombinant; tags: N-terminal GST; dsDNA, one strand shown
T5 sequence: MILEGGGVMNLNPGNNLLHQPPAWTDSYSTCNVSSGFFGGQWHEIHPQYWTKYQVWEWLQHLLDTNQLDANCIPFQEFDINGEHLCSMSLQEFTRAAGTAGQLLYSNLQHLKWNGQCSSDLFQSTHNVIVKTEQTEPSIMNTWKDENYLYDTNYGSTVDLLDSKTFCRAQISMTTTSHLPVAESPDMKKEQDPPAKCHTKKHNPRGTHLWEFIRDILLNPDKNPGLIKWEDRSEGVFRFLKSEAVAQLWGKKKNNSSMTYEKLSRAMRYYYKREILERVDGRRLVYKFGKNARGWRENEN
How it was run: as §1

SPI1 = SPI1 (Homo sapiens, UniProt P17947 1-270); conditions: protein: recombinant; tags: N-terminal GST; dsDNA, one strand shown
How it was run: as §1

SPIB = SPIB (Homo sapiens, UniProt Q01892 1-262); conditions: protein: recombinant; tags: N-terminal GST; dsDNA, one strand shown
SPIB, sequence (Q01892 whole entry): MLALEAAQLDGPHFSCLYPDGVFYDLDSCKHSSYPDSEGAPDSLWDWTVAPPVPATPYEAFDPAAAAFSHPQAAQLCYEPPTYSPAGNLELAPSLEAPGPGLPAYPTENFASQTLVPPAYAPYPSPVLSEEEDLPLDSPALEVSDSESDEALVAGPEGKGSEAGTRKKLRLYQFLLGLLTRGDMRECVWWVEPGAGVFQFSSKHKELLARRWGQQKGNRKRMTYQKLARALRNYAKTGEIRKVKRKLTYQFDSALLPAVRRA
How it was run: as §1

ELK3 = biological target: T6, ELK3 (Homo sapiens, UniProt P41970 1-407); conditions: protein: recombinant; tags: N-terminal GST; dsDNA, one strand shown
T6 sequence: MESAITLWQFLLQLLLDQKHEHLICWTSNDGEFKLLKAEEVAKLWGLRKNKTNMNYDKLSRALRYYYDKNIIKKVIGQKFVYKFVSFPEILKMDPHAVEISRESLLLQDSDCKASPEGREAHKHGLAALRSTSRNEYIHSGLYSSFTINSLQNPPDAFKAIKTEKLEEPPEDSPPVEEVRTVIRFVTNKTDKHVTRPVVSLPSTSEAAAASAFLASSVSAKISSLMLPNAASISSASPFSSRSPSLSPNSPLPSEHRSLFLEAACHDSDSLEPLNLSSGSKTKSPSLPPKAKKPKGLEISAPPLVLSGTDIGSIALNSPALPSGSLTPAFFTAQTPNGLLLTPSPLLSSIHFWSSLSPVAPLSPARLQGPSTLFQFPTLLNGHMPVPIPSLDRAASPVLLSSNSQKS
How it was run: as §1

FEV = biological target: T7, FEV (Homo sapiens, UniProt Q99581 1-238); conditions: protein: recombinant; tags: N-terminal GST; dsDNA, one strand shown
T7 sequence: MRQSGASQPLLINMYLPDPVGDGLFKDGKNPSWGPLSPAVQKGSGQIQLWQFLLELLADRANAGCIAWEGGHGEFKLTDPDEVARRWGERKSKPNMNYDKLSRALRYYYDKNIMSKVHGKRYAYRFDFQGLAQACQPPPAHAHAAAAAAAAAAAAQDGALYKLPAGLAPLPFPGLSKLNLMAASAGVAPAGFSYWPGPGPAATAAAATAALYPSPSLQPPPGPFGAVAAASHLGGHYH
How it was run: as §1

ETV5 = ETV5 (Homo sapiens, UniProt P41161 1-510); conditions: protein: recombinant; tags: N-terminal GST; dsDNA, one strand shown
ETV5, sequence (P41161 whole entry): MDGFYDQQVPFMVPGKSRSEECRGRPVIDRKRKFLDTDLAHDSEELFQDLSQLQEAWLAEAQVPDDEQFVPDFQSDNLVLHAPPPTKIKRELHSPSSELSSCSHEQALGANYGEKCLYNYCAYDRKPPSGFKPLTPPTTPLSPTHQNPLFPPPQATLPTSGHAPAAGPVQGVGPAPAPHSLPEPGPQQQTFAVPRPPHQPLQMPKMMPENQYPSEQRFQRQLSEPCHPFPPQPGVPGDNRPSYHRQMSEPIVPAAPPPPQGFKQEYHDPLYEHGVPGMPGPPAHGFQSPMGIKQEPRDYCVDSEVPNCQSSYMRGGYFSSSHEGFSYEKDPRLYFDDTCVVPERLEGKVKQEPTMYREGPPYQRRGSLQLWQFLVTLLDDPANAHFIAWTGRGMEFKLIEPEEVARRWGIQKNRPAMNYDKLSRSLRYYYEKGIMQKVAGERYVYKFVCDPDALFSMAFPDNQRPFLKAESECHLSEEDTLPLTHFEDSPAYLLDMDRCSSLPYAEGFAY
How it was run: as §1

HSF1 = HSF1 (Homo sapiens, UniProt Q00613 1-529); conditions: protein: recombinant; tags: N-terminal GST; chain copies: 3; dsDNA, one strand shown
HSF1, sequence (Q00613 whole entry): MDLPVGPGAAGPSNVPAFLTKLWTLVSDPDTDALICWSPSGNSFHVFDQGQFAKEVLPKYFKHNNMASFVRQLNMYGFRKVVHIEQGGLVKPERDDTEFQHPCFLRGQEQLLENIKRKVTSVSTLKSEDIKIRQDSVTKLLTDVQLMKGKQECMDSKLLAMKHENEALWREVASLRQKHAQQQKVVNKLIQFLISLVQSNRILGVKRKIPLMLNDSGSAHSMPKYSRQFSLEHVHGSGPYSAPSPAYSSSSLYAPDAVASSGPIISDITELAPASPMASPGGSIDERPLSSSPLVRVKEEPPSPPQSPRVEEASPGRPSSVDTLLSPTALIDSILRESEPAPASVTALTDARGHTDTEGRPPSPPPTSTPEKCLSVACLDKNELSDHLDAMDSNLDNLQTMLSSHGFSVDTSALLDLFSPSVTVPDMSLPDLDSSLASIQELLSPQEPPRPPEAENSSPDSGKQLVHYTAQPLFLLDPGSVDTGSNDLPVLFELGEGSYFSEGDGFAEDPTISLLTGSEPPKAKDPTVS
How it was run: as §1

SPIC = biological target: T8, SPIC (Homo sapiens, UniProt Q8N5J4 1-248); conditions: protein: recombinant; tags: N-terminal GST; dsDNA, one strand shown
T8 sequence: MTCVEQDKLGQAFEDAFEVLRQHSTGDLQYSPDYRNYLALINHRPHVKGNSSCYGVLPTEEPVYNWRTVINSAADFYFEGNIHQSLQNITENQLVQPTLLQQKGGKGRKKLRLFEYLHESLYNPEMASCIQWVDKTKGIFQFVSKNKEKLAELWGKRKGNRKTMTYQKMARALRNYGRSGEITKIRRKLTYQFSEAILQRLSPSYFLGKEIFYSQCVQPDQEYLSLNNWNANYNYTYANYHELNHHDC
How it was run: as §1

ELF4 = ELF4 (Homo sapiens, UniProt Q99607 1-663); conditions: protein: recombinant; tags: N-terminal GST; dsDNA, one strand shown
ELF4, sequence (Q99607 whole entry): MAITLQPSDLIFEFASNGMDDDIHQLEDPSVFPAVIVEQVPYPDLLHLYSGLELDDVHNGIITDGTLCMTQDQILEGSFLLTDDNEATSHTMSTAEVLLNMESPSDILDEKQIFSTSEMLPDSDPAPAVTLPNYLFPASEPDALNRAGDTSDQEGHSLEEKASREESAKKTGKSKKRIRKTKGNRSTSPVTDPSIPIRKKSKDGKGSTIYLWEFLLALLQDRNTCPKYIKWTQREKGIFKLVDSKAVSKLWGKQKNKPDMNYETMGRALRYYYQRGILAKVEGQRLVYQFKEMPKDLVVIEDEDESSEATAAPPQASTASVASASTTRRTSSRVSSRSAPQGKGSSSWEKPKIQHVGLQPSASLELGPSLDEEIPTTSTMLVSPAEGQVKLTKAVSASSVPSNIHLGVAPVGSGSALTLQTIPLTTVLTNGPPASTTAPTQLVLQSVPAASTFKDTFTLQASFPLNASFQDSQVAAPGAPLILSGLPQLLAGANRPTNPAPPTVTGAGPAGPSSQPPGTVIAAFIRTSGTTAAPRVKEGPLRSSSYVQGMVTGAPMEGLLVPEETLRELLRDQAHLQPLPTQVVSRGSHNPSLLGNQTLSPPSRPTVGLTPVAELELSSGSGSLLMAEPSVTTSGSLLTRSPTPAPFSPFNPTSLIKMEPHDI
How it was run: as §1

ELK4 = biological target: T9, ELK4 (Homo sapiens, UniProt P28324-2 1-405); conditions: protein: recombinant; tags: N-terminal GST; dsDNA, one strand shown
T9 sequence: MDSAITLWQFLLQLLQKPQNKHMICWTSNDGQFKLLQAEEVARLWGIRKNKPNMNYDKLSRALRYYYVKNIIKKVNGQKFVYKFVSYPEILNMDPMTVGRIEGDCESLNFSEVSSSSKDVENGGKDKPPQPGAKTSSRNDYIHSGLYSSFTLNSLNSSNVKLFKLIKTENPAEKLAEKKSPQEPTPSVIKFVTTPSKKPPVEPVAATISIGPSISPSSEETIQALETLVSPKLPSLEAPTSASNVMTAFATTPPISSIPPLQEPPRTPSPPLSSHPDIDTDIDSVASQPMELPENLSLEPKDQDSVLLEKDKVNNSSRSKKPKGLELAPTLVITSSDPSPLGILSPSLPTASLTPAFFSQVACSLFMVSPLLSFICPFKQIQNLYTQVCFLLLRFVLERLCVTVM
How it was run: as §1

ETV2 = biological target: T10, ETV2 (Homo sapiens, UniProt O00321 1-342); conditions: protein: recombinant; tags: N-terminal GST; dsDNA, one strand shown
T10 sequence: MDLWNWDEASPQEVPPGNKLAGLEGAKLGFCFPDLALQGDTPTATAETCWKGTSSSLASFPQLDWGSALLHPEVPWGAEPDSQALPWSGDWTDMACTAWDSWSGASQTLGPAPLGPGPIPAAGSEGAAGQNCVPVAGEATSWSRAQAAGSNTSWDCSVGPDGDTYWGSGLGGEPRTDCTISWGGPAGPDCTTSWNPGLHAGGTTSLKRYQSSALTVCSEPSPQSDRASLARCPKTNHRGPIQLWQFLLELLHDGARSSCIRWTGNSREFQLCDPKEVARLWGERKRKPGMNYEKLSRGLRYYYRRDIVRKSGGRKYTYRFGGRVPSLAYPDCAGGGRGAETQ
How it was run: as §1

ELF3 = biological target: T11, ELF3 (Homo sapiens, UniProt P78545 1-371); conditions: protein: recombinant; tags: N-terminal GST; dsDNA, one strand shown
T11 sequence: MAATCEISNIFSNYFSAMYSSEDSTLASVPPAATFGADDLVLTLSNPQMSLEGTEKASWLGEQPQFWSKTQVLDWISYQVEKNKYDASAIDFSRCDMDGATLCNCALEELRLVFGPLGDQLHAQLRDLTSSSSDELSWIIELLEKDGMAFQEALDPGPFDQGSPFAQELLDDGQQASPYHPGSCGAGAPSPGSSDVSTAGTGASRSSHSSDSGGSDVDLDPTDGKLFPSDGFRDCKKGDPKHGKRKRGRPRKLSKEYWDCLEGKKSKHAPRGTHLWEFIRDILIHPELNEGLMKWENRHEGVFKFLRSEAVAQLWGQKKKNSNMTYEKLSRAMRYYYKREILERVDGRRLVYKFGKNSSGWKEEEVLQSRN
How it was run: as §1

CRX = CRX (Homo sapiens, UniProt O43186 1-299); conditions: protein: recombinant; tags: N-terminal GST; dsDNA, one strand shown
CRX, sequence (O43186 whole entry): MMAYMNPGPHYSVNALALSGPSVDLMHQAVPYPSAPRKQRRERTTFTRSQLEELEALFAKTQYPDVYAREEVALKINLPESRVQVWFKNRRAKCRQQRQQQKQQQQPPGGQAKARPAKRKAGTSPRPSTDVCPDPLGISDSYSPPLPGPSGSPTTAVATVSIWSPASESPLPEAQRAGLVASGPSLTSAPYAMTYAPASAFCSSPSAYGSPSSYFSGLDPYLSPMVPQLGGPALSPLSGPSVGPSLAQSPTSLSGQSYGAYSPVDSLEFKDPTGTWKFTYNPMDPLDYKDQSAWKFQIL
How it was run: as §1

ETV1 = ETV1 (Homo sapiens, UniProt P50549 1-477); conditions: protein: recombinant; tags: N-terminal GST; dsDNA, one strand shown
ETV1, sequence (P50549 whole entry): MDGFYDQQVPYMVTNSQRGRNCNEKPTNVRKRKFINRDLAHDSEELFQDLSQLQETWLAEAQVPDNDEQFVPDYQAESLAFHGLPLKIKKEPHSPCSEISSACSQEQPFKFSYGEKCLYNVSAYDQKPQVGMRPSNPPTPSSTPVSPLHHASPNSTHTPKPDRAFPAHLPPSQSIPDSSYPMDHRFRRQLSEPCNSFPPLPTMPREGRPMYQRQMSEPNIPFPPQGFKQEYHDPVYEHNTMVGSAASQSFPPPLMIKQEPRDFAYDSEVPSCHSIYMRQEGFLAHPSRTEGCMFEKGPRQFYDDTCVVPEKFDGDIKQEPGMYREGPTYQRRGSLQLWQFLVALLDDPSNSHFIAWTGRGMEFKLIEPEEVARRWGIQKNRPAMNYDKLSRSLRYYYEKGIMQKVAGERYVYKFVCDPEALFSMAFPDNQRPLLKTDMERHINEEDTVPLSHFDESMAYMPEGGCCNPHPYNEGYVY
How it was run: as §1

TTTTTG was tested, and the binding signal (FLI1) was 1.43 fold enrichment (6-mer frequency, TF over GST control), the binding signal (ELK1) was 1.29 fold enrichment (6-mer frequency, TF over GST control) and the binding signal (GABPA) was 1.38 fold enrichment (6-mer frequency, TF over GST control). For the same sequence, the binding signal (ERG) was 1.33 fold enrichment (6-mer frequency, TF over GST control), the binding signal (ELF1) was 1.4 fold enrichment (6-mer frequency, TF over GST control) and the binding signal (EHF) was 1.27 fold enrichment (6-mer frequency, TF over GST control). For the same sequence, the binding signal (SPI1) was 1.54 fold enrichment (6-mer frequency, TF over GST control), the binding signal (SPIB) was 1.5 fold enrichment (6-mer frequency, TF over GST control) and the binding signal (ELK3) was 1.4 fold enrichment (6-mer frequency, TF over GST control). The binding signal (FEV) was 1.33 fold enrichment (6-mer frequency, TF over GST control), the binding signal (ETV5) was 1.42 fold enrichment (6-mer frequency, TF over GST control) and the binding signal (HSF1) was 1.24 fold enrichment (6-mer frequency, TF over GST control). The binding signal (SPIC) was 1.39 fold enrichment (6-mer frequency, TF over GST control), the binding signal (ELF4) was 1.45 fold enrichment (6-mer frequency, TF over GST control) and the binding signal (ELK4) was 1.5 fold enrichment (6-mer frequency, TF over GST control). For the same sequence, the binding signal (ETV2) was 1.51 fold enrichment (6-mer frequency, TF over GST control), the binding signal (ELF3) was 1.44 fold enrichment (6-mer frequency, TF over GST control) and the binding signal (CRX) was 1.31 fold enrichment (6-mer frequency, TF over GST control). For the same sequence, the binding signal (ETV1) was 1.48 fold enrichment (6-mer frequency, TF over GST control).
